# Results reported in PubChem BioAssay AID720576 (National Center for Advancing Translational Sciences (NCATS), 2013).
# The list shows a part of the results. Entries that show only a call come without a potency. Results filed as inconclusive are left out. Activity calls are given as the source filed them. The call rests on the fitted dose curve; in most records, active means well fitted inhibition curve with a large enough effect; inconclusive means small, poorly fitted or top-dose-only effect; inactive means no such curve, though single readings can be large or run the other way.
# Test: qHTS Assay for Inhibitors of Hepatitis C Virus (HCV): Cytotoxicity Counterscreen for Cherry-picked Compounds
# Excerpt: Hepatitis C virus (HCV) infects about 200 million people in the world. Many infected people progress to chronic liver disease including cirrhosis with a risk of developing liver cancer. To date, there is no effective vaccine for hepatitis C. Current therapy based on interferon is only effective in about half of the patients and is associated with significant adverse effects. The fraction of people with HCV who can complete a successful treatment is estimated to be no more than 10 percent. Recent development of direct-acting antivirals against HCV, such as protease and polymerase inhibitors, is promising but still requires combination with peginterferon and ribavirin for maximal efficacy. In addition, these agents are associated with high rate of resistance and many have significant side effects. Due to the lack of a culture system for infectious HCV, the search for new HCV drugs has been greatly hampered. […] High-throughput screening (HTS) with an infectious HCV system would cover the complete spectrum of potentially druggable targets in all stages of HCV lifecycle, and would have more biological relevance than other cell-based assays. […]
# Cells were plated in a 1536-wel tissue culture grade plates at a final concentration of 1,000 cells/well (3 uL volume). […] The luminescence signal was read for 15 sec using the PerkinElmer ViewLux plate reader.
# 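Further: 44 h compound exposure; nearly all actives have a fitted effect of over 55% in size.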
row,SMILES,Potency
1,CC[N+]1(C)CCCC(OC(=O)C(O)(c2ccccc2)c2ccccc2)C1 (configuration not stated),inactive
2,CC1=CC(=Cc2sc3ccccc3[n+]2C)C=C(C)O1,7.05 µM (active)
